# Assay outcomes: PubChem, National Center for Advancing Translational Sciences (NCATS)
# PI5P4Ka inh – qHTS for Inhibitors of phosphatidylinositol 5-phosphate 4-kinase (PI5P4K). Phosphatidylinositol 5-phosphate 4-kinase type-2 alpha (Homo sapiens), P48426. PI5P4Kalpha enzyme, ADP-Glo luminescence, 60 min; stronger effect = lower value. max response, %. hit rate 1.2% among 330,000; active means max response of -50% or lower; inconclusive means between -30% and -50%; inactive means -30% or higher; further: value at the top dose of about 77 µM; on the % scale 0 is the no-effect control and ±100 the full control effect
#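 Enzyme plus substrate dispensed, test compounds pinned in, then ATP (5 microM final) added. After 60 min at RT, ADP-Glo reagent 1 for 45 min and reagent 2 for 30 min preceded luminescence imaging.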
# PLK1 PBD inh – qHTS for Inhibitors of PLK1-PDB (polo-like kinase 1 - polo-box domain): Primary Screen; Serine/threonine-protein kinase PLK1 (Homo sapiens), P53350; Plk1 PBD binding of FITC phosphopeptide, fluorescence polarization; Potency, µM, for inactives: max response, negative = inhibition, most hits filed as inhibitors; hit rate 2.8% among 360,000; further: potency means the concentration at half of the fitted maximal effect; series mostly up to about 57 µM; on the % scale 0 is the no-effect control and ±100 the full control effect; nearly all actives have a fitted effect of over 65% in size
# G9a inh – qHTS Assay for Inhibitors of Histone Lysine Methyltransferase G9a; Histone-lysine N-methyltransferase EHMT2 (Homo sapiens), Q96KQ7; G9a H3K9 monomethylation, AlphaScreen, 2 h; Potency, µM (top dose mostly 102 µM), for the others: at the top dose activity, negative = inhibition, hits mostly inhibitors; hit rate 8.8% among 350,000; AID 504332, 2011; further: potency means the concentration at half of the fitted maximal effect; on the % scale 0 is the no-effect control and ±100 the full control effect; nearly all actives have a fitted effect of over 75% in size
#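 Signal arises when biotinylated H3K9 peptide, once monomethylated, bridges streptavidin donor and antibody-captured acceptor beads. Enzyme at 20 nM was preincubated 15 min with test compounds; peptide 500 nM and SAM 20 uM then reacted for 2 h.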
# HP1b chromo inh – HTS for Inhibitors of HP1-beta Chromodomain Interactions with Methylated Histone Tails | Potency, µM (doses to about 114 µM), inactives show at the highest dose activity change, negative = inhibition, most hits filed as inhibitors | Chromobox protein homolog 1 (Homo sapiens), P83916 | AlphaScreen HP1-beta / biotin-H3K9me3 peptide binding | hit rate 0.56% among 390,000; further: potency means the concentration at half of the fitted maximal effect; nearly all actives have a fitted effect of over 70% in size
#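 Compound inhibition of the preformed complex between 50 nM HP1-beta and 50 nM biotinylated H3K9me3 peptide was read by AlphaScreen. Buffer was PBS pH 7.4 with 0.01% Tween-20. Incubations ran 30 min at room temperature, with 10 ug/mL donor/acceptor beads.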
# JMJD2A Tudor inh – qHTS Assay for Inhibitors of JMJD2A-Tudor Domain; Lysine-specific demethylase 4A (Homo sapiens), O75164; AlphaScreen JMJD2A-Tudor / H3K4me3 peptide binding; Potency, µM (doses to about 114 µM), for the others: at the highest dose activity change, negative = inhibition, hits mostly inhibitors; hit rate 4.4% among 390,000; AID 504339, 2011; further: potency means the concentration at half of the fitted maximal effect; on the % scale 0 is the no-effect control and ±100 the full control effect; nearly all actives have a fitted effect of over 50% in size
# BAZ2B block – qHTS Assay for Inhibitors of BAZ2B; Potency, µM (top dose mostly 114 µM), inactives show at the highest dose activity change, negative = inhibition, usual class: inhibitors; Bromodomain adjacent to zinc finger domain protein 2B (Homo sapiens), Q9UIF8; AlphaScreen BAZ2B-H3K14Ac peptide displacement; AID 504333, 2011; hit rate 4.4% among 360,000; further: potency means the concentration at half of the fitted maximal effect; on the % scale 0 is the no-effect control and ±100 the full control effect; nearly all actives have a fitted effect of over 60% in size
#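 Complex of BAZ2B and biotin-H3K14Ac (50 nM apiece) forms over 30 min at RT, then faces library compounds up to 110 uM for another 30 min; AlphaScreen beads added, 20 min dark incubation, luminescence read.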
# * hit, by the source's call; ? = inconclusive; · = no result given; [ ] = dose if it differs, or a comment. The list is not random: actives were taken first. Their share in the collection is about 12%. Unless noted, the call rests on the fitted dose curve; in most records, active means well fitted curve in the direction sought with a large enough effect; inconclusive means small, poorly fitted or top-dose-only effect, or another doubt; inactive means no such curve, though single readings can be large; an effect the other way counts as inactive or inconclusive.
SMILES,PI5P4Ka inh,PLK1 PBD inh,G9a inh,HP1b chromo inh,JMJD2A Tudor inh,BAZ2B block
Cc1c(Cl)cccc1NC(=O)CSc1ncc2c(n1)-c1ccccc1N(C)S2(=O)=O,·,·,-17%[59 µM],21%,-4%,0%
Cc1nn2c(-c3cccc(NC(=O)CSc4nc5ccccc5o4)c3)nnc2c2ccccc12,?,24µM*,16µM*,3%,-28%,9%
Cc1cc(C)cc(NC(=S)NCc2cccn2C)c1,·,-3%,-6%[59 µM],-26%,?,50µM*
O=C(O)CSc1nc2sc3c(c2c(=O)n1Cc1ccccc1)CCCCC3,-1,?,4%,9%,-16%,-12%
COc1ccc(OC)c(N2C(=O)c3cccnc3C2=O)c1,1,0%,9%,50%,-32%,79µM*
O=C(NCC(c1cccnc1)N1CCc2ccccc2C1)c1ccc(F)c(F)c1 (stereo not drawn),·,·,?,35%,0%,-1%
CN1CCN(c2ncc3nc(-c4ccccc4)c(=O)n(-c4ccccc4)c3n2)CC1,·,·,-1%[12.7 µM],·,·,·
CCCC(C)(C)C(=O)N1CCC1(C)C(=O)NS(=O)(=O)c1cccc(Cl)c1 (stereo not drawn),4,-5%,·,·,·,·
CC1CCN(CCOCCOc2ccc(Cl)cc2Br)CC1,·,-16%,10µM*,?,4.5µM*,79µM*
O=C(N/C(=C\c1ccco1)C(=O)N1CCCC(CO)C1)c1ccccc1 (stereo not drawn),2,-1%,-10%,5%,-13%,-2%
Cc1c(C)n(Cc2ccc(F)cc2)c2ccc(C(=O)NCCN3CCOCC3)cc12,-2,0%,50µM*,-14%,?,50µM*
O=c1c2ccccc2[nH]c(=S)n1CCN1CCCC1,-1,-7%,18µM*,13%,-28%,-13%
C=C(CN(C)C)C(=O)c1ccc(C)cc1C,7,2.7µM*,·,32µM*,79µM*,·
CCN(CC)C(=O)c1ccccc1NC(=O)c1cccc(S(=O)(=O)N(CC)CC)c1,2,-7%,6%,30%,-5%,4%
COc1cccc(-n2c(SCc3ccc(F)cc3)nc3c([nH]c4ccccc43)c2=O)c1,·,·,1%[59 µM],19%[57 µM],-31%,-2%
O=C(O)CC1=C(Nc2ccccc2)C(=O)N(c2ccccc2)C1c1ccc(F)cc1 (stereo not drawn),-4,-17%,32µM*,7%,-31%,-37%
COC(=O)CCS(=O)(=O)c1ccc(Cl)cc1,·,-2%,13%,58%,-4%,-2%
COc1cccc(C2C(C(=O)c3cc4ccccc4o3)=C(O)C(=O)N2c2cc(C)on2)c1 (stereo not drawn),-3,-8%,45µM*,2%[57 µM],-24%,-2%
CCOC(=O)c1ccc(N2C(=O)CC(NC3CCN(C(=O)c4ccc(F)cc4)CC3)C2=O)cc1 (stereo not drawn),3,2%,45µM*,36%,-1%,8%
CC(C)N(Cc1ccccc1)C(=O)c1nc(-c2ccc(Cl)cc2)n2c1CCCCC2,·,·,?,-15%,45µM*,35µM*
COC(=O)c1ccc(C)c(NC(=O)CCSc2ccc(Cl)cc2)c1,1,-1%,-36%,39%,-3%,13%
CCCC(=O)Nc1ccc2c(c1)nc1n2CCN(C2CCCCC2)C1,-12,?,13µM*,-5%,?,-29%
COc1ccc(CNC(=O)C2(CC3CC(c4ccccc4)=NO3)CCNCC2)cc1 (stereo not drawn),-1,0%,·,34%,-9%,·
COc1ccccc1C1C=C(c2ccc(Cl)cc2)Nc2nc(-c3ccc(Cl)cc3)nn21 (stereo not drawn),·,·,?,-23%,?,-29%
NC(C(=O)O)[C@@H]1CC(Cl)=NO1 (stereo partly drawn),·,·,-34%[2.33 µM],·,·,·
COc1cccc(CNC(=O)c2ccc(NC(=O)C3=CSCCO3)cc2)c1,-14,-15%,19%,18%[57 µM],-14%,-8%
CCOc1ccc(NC(=O)c2cc3c(n(-c4ccc(OC)cc4)c2=O)CC(C)(C)CC3=O)cc1,·,·,-31%[59 µM],11%,-24%,?
